Experimental data reported in ChEMBL document CHEMBL1201862, “PubChem BioAssay data set” (2004).
The campaign covered roughly 350,000 compounds. About 700 (0.2%) were called active. The rule behind the calls is not given here. This excerpt belongs to a sample that is enriched for actives.

The molecules below were run against RecQ-like DNA helicase BLM (Homo sapiens) (UniProt P54132) (assay: qHTS Assay for Inhibitors of Bloom's syndrome helicase (BLM).).
Format: functional

Chain of RecQ-like DNA helicase BLM (Homo sapiens) (P54132 whole entry): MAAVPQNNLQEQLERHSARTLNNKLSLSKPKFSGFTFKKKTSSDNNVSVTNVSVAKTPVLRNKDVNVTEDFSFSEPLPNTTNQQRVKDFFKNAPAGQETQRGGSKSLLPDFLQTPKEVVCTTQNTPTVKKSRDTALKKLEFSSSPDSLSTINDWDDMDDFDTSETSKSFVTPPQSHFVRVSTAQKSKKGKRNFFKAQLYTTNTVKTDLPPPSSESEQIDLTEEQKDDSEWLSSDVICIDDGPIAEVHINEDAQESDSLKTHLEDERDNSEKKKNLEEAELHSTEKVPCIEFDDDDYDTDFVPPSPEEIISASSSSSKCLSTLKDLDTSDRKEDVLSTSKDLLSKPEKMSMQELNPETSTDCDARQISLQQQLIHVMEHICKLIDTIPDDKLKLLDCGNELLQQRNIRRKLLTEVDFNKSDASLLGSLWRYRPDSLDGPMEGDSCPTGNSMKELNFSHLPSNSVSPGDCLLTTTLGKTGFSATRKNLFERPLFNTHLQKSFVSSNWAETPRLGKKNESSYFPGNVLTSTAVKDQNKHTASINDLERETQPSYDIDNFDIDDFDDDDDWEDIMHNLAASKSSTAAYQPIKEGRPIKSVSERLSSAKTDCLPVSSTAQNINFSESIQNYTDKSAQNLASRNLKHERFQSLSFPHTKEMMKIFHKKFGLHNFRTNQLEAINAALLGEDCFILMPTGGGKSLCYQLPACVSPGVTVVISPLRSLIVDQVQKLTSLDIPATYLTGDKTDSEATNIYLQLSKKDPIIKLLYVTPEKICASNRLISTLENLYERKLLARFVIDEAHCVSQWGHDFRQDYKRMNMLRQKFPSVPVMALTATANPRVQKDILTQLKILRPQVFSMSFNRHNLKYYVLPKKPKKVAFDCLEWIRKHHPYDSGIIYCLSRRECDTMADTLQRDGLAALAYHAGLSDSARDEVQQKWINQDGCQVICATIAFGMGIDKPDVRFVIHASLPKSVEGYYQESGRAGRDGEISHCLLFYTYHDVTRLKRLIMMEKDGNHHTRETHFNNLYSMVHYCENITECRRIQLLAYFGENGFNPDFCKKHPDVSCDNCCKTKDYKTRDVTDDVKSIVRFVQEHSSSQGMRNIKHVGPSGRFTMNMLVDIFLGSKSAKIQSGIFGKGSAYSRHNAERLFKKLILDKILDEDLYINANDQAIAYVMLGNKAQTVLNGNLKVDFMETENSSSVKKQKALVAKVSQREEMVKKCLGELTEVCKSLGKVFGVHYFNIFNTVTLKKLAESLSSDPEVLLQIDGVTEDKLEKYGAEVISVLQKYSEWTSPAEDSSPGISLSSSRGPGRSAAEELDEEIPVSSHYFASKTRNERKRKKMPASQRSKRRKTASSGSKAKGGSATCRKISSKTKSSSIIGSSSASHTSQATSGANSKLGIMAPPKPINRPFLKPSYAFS

For Nc1nc(N)c2nc(CNc3ccc(C(=O)N[C@@H](CCC(=O)O)C(=O)O)cc3)cnc2n1, which Potency is on record?
Its Potency is 20 µM (active).
